NS1 function inh: influenza NS1 inhibition. Potency, µM (series often up to 46.1 µM), inactives show top-dose activity, positive = more growth. hit rate 0.4% among 270,000. AID 2326; calls by dose curve; note: potency is the fitted concentration of half-maximal effect; actives are rising curves; nearly all actives have a fitted effect of over 50% in size
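Read-out: OD600 growth recovery of NS1-expressing budding yeast. Cells grown overnight at 30C in -URA glucose medium, washed, resuspended and diluted 1:100 in 2% galactose assay medium, pH 6.0. Same strain lacking NS1 served as positive control.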
Pf growth 48h: inhibits P. falciparum growth in the first generation, 48 h; P. falciparum luciferase growth in erythrocytes, 48 h; Potency, µM (series often up to 28.7 µM), for inactives: at the highest dose activity change, negative = inhibition, most hits filed as inhibitors; hit rate 5.9% among 310,000; note: potency is the fitted concentration of half-maximal effect; % is set by controls: 0 for no effect and ±100 for the full control effect
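Luciferase-expressing P. falciparum in infected erythrocytes (2% hematocrit, 0.1% parasitemia final) in RPMI 1640/0.5% Albumax were exposed to compound for 48 hours at 37 C, 5% CO2; growth read as luminescence.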
Pf growth 96h: P. falciparum growth inhibition at 96 hours; hit rate 6.9% among 320,000; P. falciparum luciferase reporter growth, 96 h; Potency, µM (series often up to 28.7 µM), for the others: at the highest dose activity change, negative = inhibition, actives largely listed as inhibitors; note: potency is the fitted concentration of half-maximal effect; % is set by controls: 0 for no effect and ±100 for the full control effect
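Compounds incubated with erythrocytes infected by luciferase-expressing P. falciparum (2% hematocrit, 0.05% parasitemia final) for 96 hours, 37 C in 5% CO2. Growth inhibition scored as decreased luciferase luminescence.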
Giardia FBPA inh: blocks Giardia fructose-bisphosphate aldolase activity; A8B2U2; purified Giardia FBPA; Potency, µM (series often up to 59.6 µM), without a hit: top-dose activity, negative = inhibition, hits mostly inhibitors; hit rate 0.71% among 290,000; note: potency is the fitted concentration of half-maximal effect; % is set by controls: 0 for no effect and ±100 for the full control effect; nearly all actives have a fitted effect of over 55% in size
Target sequence (A8B2U2 whole entry, looked up): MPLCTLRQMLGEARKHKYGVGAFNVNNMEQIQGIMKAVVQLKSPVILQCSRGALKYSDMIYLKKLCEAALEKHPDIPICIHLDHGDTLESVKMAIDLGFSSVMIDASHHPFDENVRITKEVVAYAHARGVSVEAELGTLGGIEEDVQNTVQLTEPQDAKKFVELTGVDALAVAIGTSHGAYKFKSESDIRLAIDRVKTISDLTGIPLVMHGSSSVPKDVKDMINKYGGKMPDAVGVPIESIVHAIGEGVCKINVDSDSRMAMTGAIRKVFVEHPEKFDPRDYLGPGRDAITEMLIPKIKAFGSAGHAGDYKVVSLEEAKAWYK
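Giardia FBPA (40 nM reagent) was preincubated 10 min at RT with compound (up to 57.5 uM final), then substrate plus GAPDH/TPI/NAD/arsenate coupling system with diaphorase/resazurin was added; resorufin fluorescence (525/598 nm) was read after 20 min.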
CHX counter: counter-screen hit for Shiga toxin inhibitors, cycloheximide. hit rate 12% among 300,000. max response, %. cell reporter, cycloheximide protein synthesis inhibition counterscreen; in the data active = max response mostly above about 13%, no sharp cut-off; inactive = mostly below about 14%; note: read at 38.3 µM for the half of the compounds with a filed dose; 0% is about no effect
Shiga inhibitor: inhibitors of Shiga toxin in Vero cells. inhibition, % at 38.7 µM. Vero cells, Shiga toxin protein synthesis inhibition reporter. AID 2315. hit rate 9.2% among 290,000; in the data active = inhibition mostly above about 28%, no sharp cut-off; inactive = mostly below about 43%; note: 0% is about no effect
Starred values were filed as active, the others as inactive; i = inactive; ? = inconclusive; . = not tested or not shown; + = active, no number; [ ] = dose if it differs, or a comment. Hits are enriched below; roughly 21% of the tested compounds scored in any of these assays. Unless noted, calls come from the whole dose curve; as a rule, active = well fitted curve in the direction sought with a large enough effect; inconclusive = small, poorly fitted or top-dose-only effect, or another doubt; inactive = no such curve, though single readings can be large; an effect the other way counts as inactive or inconclusive.

SMILES | NS1 function inh | Pf growth 48h | Pf growth 96h | Giardia FBPA inh | CHX counter | Shiga inhibitor
COc1ccc(CCn2c(C)cc(C(=O)CN3C(=O)C(=O)N(C4CCCC4)C3=O)c2C)cc1OC | . | 9.3µM* | ? | . | . | .
COc1ccccc1CCC(=O)Nc1ccc(S(=O)(=O)Nc2nccs2)cc1 | . | 12% | 0% | . | . | .
N#Cc1ccc2c(c1)NC(=O)C1CCCN21 (configuration not stated) | 10% | ? | 11% | -8% | -1 | 11
CNC(=O)/C(C#N)=C/c1ccc(-c2nc3ccccc3s2)o1 | -1% | 92% | 110% | -3% | 43* | 55*
CCOc1ccc(N2C(=O)C(CC(=O)Nc3ccc(F)cc3)N(Cc3ccccn3)C2=S)cc1 (configuration not stated) | . | ? | ? | -10% | -8 | -9
O=[N+]([O-])c1ccc(O)c(NC(=S)Nc2ccccc2)c1 | -10% | 62% | . | -14% | 37* | 45
O=S(=O)(NCCc1cn(S(=O)(=O)c2ccccc2)c2ccccc12)c1ccccc1 | . | . | . | . | -4 | -2
COc1ccc(CCNC(=O)Cc2ccc(NC3=NC4CS(=O)(=O)CC4S3)cc2)c(OC)c1 (configuration not stated) | -8% | 3% | ? | -29% | 1 | -6
COCC(=O)/C=C1\Sc2ccccc2N1C | 1% | 28% | 9% | -4% | 7 | 18
O=C(Nc1sc2c(c1C(=O)O)CCCCC2)c1ccco1 | -165% | 146% | 17% | 0% | 33* | 83
O=c1oc2c(-c3ccc([N+](=O)[O-])cc3)cc(O)cc2s1 | 4% | ? | ? | -5% | 15* | 6
Cc1cccc(CCN2C(N(C)C)=NC[C@@H]2C)c1 | . | 2% | 49% | . | . | .
Cc1nc(=O)c(-c2ccccc2)c(C)n1-c1ccc(S(N)(=O)=O)cc1 | 23% | 3% | . | 2% | 7 | -13
Cc1ccccc1Oc1nc(-c2ccccn2)nc2ccccc12 | -50% | 1.9µM* | 0.93µM* | 3% | 39* | 46*
NC(=O)C1CCN(C(=O)N2c3ccccc3Sc3ccccc32)CC1 | -16% | ? | 10%[5.75 µM] | -11% | -5 | -9
COCCNc1nc(SCc2ccccc2)nc2sc3c(c12)CCC3 | 18% | ? | ? | 1% | 2 | 1
C#CCOCCOCCOCCNc1nc(N2CCN(C(=O)C(Cc3ccc(O)cc3)n3cc(C(N)C(C)CC)nn3)CC2)nc(N2CCN(C(=O)C(Cc3ccc(O)cc3)n3cc(C(N)C(C)CC)nn3)CC2)n1 (configuration not stated) | 10% | 9.3µM* | 9.3µM* | 4% | -2 | -17
NC1=NN=C(N2N=C(c3ccccc3)CC2(O)C(F)(F)F)n2ncnc2C1 (configuration not stated) | 3% | 2% | -6% | ? | -4 | -3
Cc1cc(-c2nnc(SCC(=O)Nc3c(C)cccc3C)n2N)n[nH]1 | 0% | -17% | -18% | . | -1 | -4
COC(=O)CCC(=O)OC1(C)C(=O)C2=CN(CCN3CCOCC3)C(c3ccc(OC)cc3)=CC2=C(Br)C1=O (configuration not stated) | -4% | ? | ? | 0.56µM* | -3 | -6
Cc1cccc(OCC(=O)Nc2ccc(C(=O)Nc3ccccc3C(=O)O)cc2)c1C | 10% | 33% | -14% | 4% | -1 | -4
Cc1cccc(C)c1NC(=O)CNC(=O)c1ccc(COc2ccccc2)o1 | . | -6% | 39% | . | . | .
Cc1nc2nc(-c3ccc(Cl)cc3)cn2nc1C | 1% | 234% | . | 2% | 38* | 93*
O=C(Nc1cccc2ccccc12)N1CCN(c2ccc(F)cc2)CC1 | 3% | 13% | 1.5µM* | -8% | 7 | -11
CSc1ccc(/C=N/NC(=O)c2ccc(O)cc2)cc1 | -12% | 135% | ? | 3% | 46* | 102*
SMILES | NS1 function inh | Pf growth 48h | Pf growth 96h | Giardia FBPA inh | CHX counter | Shiga inhibitor
CS(=O)(=O)N1CCC[C@@]2(CCN(c3ccccn3)C2)C1 | . | . | . | -9% | . | .
COc1ccc(Cn2c(C3CCCCC3)nc3c(c(=O)c4ccccc4n3C)c2=O)cc1 | -4% | 3.3µM* | 2.3µM* | 1% | 2 | 21
O=C(NNc1nc2cc3c(cc2s1)OCO3)c1cccc(F)c1 | 20% | 58% | ? | 2% | 61* | +
CCC(CC)NC(=O)COC(=O)c1ccc(NS(=O)(=O)c2ccc3c(c2)OCCO3)cc1 | -7% | -4% | . | 24% | 3 | -21
COc1ccc(-c2nc(CN3CCC(C(=O)N4CCOCC4)CC3)c(C)o2)cc1OC | -1% | -1% | 31% | . | 8 | 24
Cc1cccc(C)c1OCC(=O)NCc1nnc(SCC(=O)NC2CCCCC2)n1C | -2% | 12µM* | 27% | 7% | -2 | -5
COc1ccc(OC)c(C(=O)CSc2nccc(-c3ccc(Br)cc3)n2)c1 | 1% | 12µM* | ? | -3% | -3 | 13
Cc1cc(C)c(N=Cc2c(O)c3ccccc3oc2=O)c(C)c1 | -13% | 10µM* | 2% | 7% | 15* | .
Cc1ccc(CN2CCN(C(=O)c3ccco3)CC2)cc1 | 6% | ? | ? | 1% | -3 | 11
O=C(O)c1cccc(S(=O)(=O)Nc2ccccc2C(=O)NCCc2ccccc2)c1 | 16% | 52% | 46% | 28% | 29* | 46*
O=C1N=c2ccccc2=C1c1c(O)[nH]c2c(C(F)(F)F)cccc12 | -26% | -2% | ? | 3% | -2 | .
CC1CSc2n(-c3cccc(C(F)(F)F)c3)cc(-c3ccccc3)[n+]21 (configuration not stated) | -5% | 1.9µM* | ? | 5% | -2 | -3
O=C(OCc1ccc(O)cc1)c1c(-c2ccsc2)oc2ccc(N3CCOCC3)cc12 | 21% | ? | ? | -3% | 1 | -2
Cc1cccc(N2CC(C(=O)NCCC3=CCCCC3)CC2=O)c1C (configuration not stated) | . | -11% | ? | . | . | .
CCN(CC)CCNC(=O)c1cc2c(-c3cccc(OC)c3)nn(C)c2s1 | 3% | 1.5µM* | ? | 2% | -1 | 3
O/N=C1/CC/C(=N\O)c2nn(-c3ccccc3)nc21 | -7% | 60% | -3% | 1% | 31* | 36
CCOC(=O)CC1C(=O)NCCN1C(=O)COc1ccc(C(C)(C)C)cc1 (configuration not stated) | -7% | 0% | 28% | 6% | -8 | 27
O=C(NCCc1ccc2c(c1)OCCO2)c1ccccn1 | -10% | 165% | 223% | 4% | 42* | 78*
CC(=O)Nc1ccc2nc3ccccc3nc2c1 | -58% | 169% | 219% | ? | 52* | 91*
CC(=O)Nc1ccc(Nc2cc(C)c3ccccc3n2)cc1 | -13% | -8% | ? | 2% | -3 | 61
Cn1c(CC(=O)Nc2ccccc2F)nnc1SCC(=O)Nc1nccs1 | 3% | 21% | 1% | -5% | -2 | -2
CCOC(=O)CNC(=O)CSc1nc2cccnc2n1C1CCCCC1 | -8% | -14% | 9.3µM* | -13% | -4 | 11
COc1ccc(-c2[nH]ncc2CNCC(C)(C)N2CCOCC2)cc1F | -7% | -7% | ? | 4% | -4 | -22
CCC(C(=O)Nc1cccnc1)n1c(=O)[nH]c2ccccc2c1=O (configuration not stated) | -4% | ? | ? | 14% | 3 | 5
CCOc1ccccc1-c1nc(CN2CCCN(C(=O)c3ccco3)CC2)c(C)o1 | 16% | ? | -28% | . | -2 | -10

Source: PubChem
